AMA1-RON2 inh: AMA1-RON2 (P. falciparum) interaction inhibition; Potency, µM (highest dose often 58.2 µM), hits mostly inhibitors; 360,000 tested, 0.2% active; AlphaScreen AMA1-biotinylated RON2 peptide binding; also: nearly all actives have a fitted effect of over 45% in size
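AMA1 (3D7) with his tag at 25 nM final met compounds first, then biotinylated RON2 peptide at 25 nM; detection used donor plus acceptor beads, 10 µg/mL apiece, read by AlphaScreen after 30 min at room temperature.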
CHX counter: counter-screen for Shiga toxin inhibitors: cycloheximide protein synthesis inhibition | cell reporter, cycloheximide protein synthesis inhibition counterscreen | max response, % | 300,000 tested, 12% active | AID 2314; in the data active = max response mostly above about 13%, no sharp cut-off; inactive = mostly below about 14%; also: read at 38.3 µM for the half of the compounds with a filed dose
Shiga inhibitor: Shiga toxin inhibition. Vero cells, Shiga toxin protein synthesis inhibition reporter. inhibition, % at 38.7 µM. 290,000 tested, 9.2% active. AID 2315; in the data active = inhibition mostly above about 28%, no sharp cut-off; inactive = mostly below about 43%
Pf growth 96h: P. falciparum growth inhibition at 96 hours; 320,000 tested, 6.9% active; P. falciparum luciferase reporter growth, 96 h; AID 504834; Potency, µM (highest dose often 28.7 µM), usual class: inhibitors
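P. falciparum expressing integrated firefly luciferase grown in erythrocytes (2% hematocrit, 0.05% parasitemia final) with compounds for 96 hours at 37 C, 5% CO2. Growth inhibition read as loss of luminescence after adding luciferase detection reagent.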
SARS PLpro yeast: SARS-CoV PLP inhibition in yeast; S. cerevisiae expressing SARS-CoV PLpro, growth rescue; Potency, µM (series often up to 32.9 µM), most hits filed as activators; 330,000 tested, 0.19% active; AID 485353; calls by dose curve; also: nearly all actives have a fitted effect of over 55% in size
Pf growth 48h: inhibits P. falciparum growth in the first generation, 48 h | Potency, µM (series often up to 28.7 µM), hits mostly inhibitors | P. falciparum luciferase growth in erythrocytes, 48 h | 310,000 tested, 5.9% active
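Luminescence readout; reporter = integrated firefly luciferase in P. falciparum. RBC culture at 2% hematocrit, 0.1% parasitemia final, 37 C/5% CO2; decreased signal taken as growth inhibition.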
Numbers stand for hits; . = inactive; ? = inconclusive; / = no result given; + = active, no number; [ ] = another dose, or the depositor's remark. Rows were chosen to be rich in hits. Some 19% of all compounds tested hit in one or more screens of this group. Unless noted, calls follow the shape of the dose curve; as a rule, active = well fitted curve in the direction sought with a large enough effect; inconclusive = small, poorly fitted or top-dose-only effect, or another doubt; inactive = no such curve, though single readings can be large; an effect the other way counts as inactive or inconclusive.

SMILES	AMA1-RON2 inh	CHX counter	Shiga inhibitor	Pf growth 96h	SARS PLpro yeast	Pf growth 48h
Cc1cccc(C)c1-n1nnnc1C1c2ccccc2C(=O)N1C1CC1 (stereo unspecified)	.	/	/	/	/	/
COc1cnc(-c2ccccn2)nc1Sc1c(Cl)cccc1Cl	.	.	.	2.1µM	.	1.7µM
CCn1c(SCc2ccccc2)nnc1-c1ccc(S(=O)(=O)N2CCCCC2)cc1	.	.	.	.	.	10.4µM
CC1=NN(c2ccccc2)C(=O)/C1=C/c1ccc(Cl)cc1	.	.	.	?	.	.
CCN(CC)S(=O)(=O)c1ccc(NC(=O)c2ccc(Sc3nncn3C)c([N+](=O)[O-])c2)cc1	.[2.32 µM]	.	.	?	.	12µM
COc1ccc(C(=O)CC(=O)c2ccccc2O)cc1	.	39	/	?	.	?
COc1ccc(COCC(O)CN(Cc2ccco2)Cc2ccccc2O)cc1 (stereo unspecified)	.	.	.	4.7µM	.	8.3µM
CN1CCN(C(=O)CCN2C(=O)/C(=C\c3ccc(Cl)cc3Cl)SC2=S)CC1	.	.	.	3.3µM	.	10µM
CCC1NC(=O)c2cccnc2-n2c1nc1ccc(OC)cc1c2=O (stereo unspecified)	.	/	/	/	/	/
CC(C)(C)NC(=O)N1CCCC(C(=O)c2cccc(Cl)c2)C1 (stereo unspecified)	.	.	.	?	.	.
CC(C)(C)C(=O)OCOP(=O)(COCCn1cnc2c(N)ncnc21)OCOC(=O)C(C)(C)C	/	/	/	6.75µM	/	15.1µM
COc1cccc(OC)c1C(=O)Nc1cccc2c1CCCC2	.	.	/	.	.	.
CCOC(=O)c1c(NC(=O)CSc2nnc(CNc3ccc(F)cc3)o2)sc(C(C)=O)c1C	.	.	.	1.7µM	.	.
COc1ccc(OC)c(NC(=O)CCN2CCN(c3ccccc3OC)CC2)c1	.	.	.	?	.	?
O=[N+]([O-])c1ccccc1S(=O)(=O)Nc1cccc(-c2ccc(N3CCCC3)nn2)c1	.	/	/	.	.	.
O=C(Cc1cccc(F)c1)N1CCCC(CO)(Cc2ccc(F)cc2F)C1 (stereo unspecified)	.	.	.	.	.	.
COc1ccc(CC(=O)Nc2nnc(SCc3ccccc3)s2)cc1S(=O)(=O)N1CCOCC1	.	.	.	/	.	.
CCCN(CC(=O)Nc1ccccc1OC)C(=O)Cc1ccccc1F	.	.	.	.	.	.
CC(C)(C)CC(C)(C)c1ccc(O)c(CN2CCN(CCC#N)CC2)c1	.	.	.	/	.	1.7µM
C=C1CCN(C(C(=O)OC)C(C)C)S(=O)(=O)c2ccccc21 (stereo unspecified)	.	.	.	.	.	.
Cc1cccc(/C(N)=N/OC(=O)N2c3ccccc3Sc3ccccc32)c1	.	.	.	6.6µM	.	?
CC(=O)N1CCN(c2nc(-c3ccco3)c3c(c2C#N)CC(C)(C)SC3)CC1	.	.	.	?	.	?
COc1ccccc1N1CCN(C(=O)C2CCCN(S(=O)(=O)c3ccc4c(c3)oc(=O)n4C)C2)CC1 (stereo unspecified)	.	.	.	.	.	12µM
O=C(/C=C/c1ccc(Cl)cc1)NCc1cccs1	.[11.6 µM]	53.2	91.7	.	.	.
COC(=O)c1ccc(Cl)c(NC(=O)NC23CC4CC(CC(C4)C2)C3)c1	.	.	.	0.66µM	.	/
SMILES	AMA1-RON2 inh	CHX counter	Shiga inhibitor	Pf growth 96h	SARS PLpro yeast	Pf growth 48h
CCCC(C)(C)C(=O)N1CCC1(C)C(=O)Nc1cccc2ccccc12 (stereo unspecified)	.	/	/	/	/	/
CCCC(=O)Nc1cc(C)cn(Cc2c(F)cccc2Cl)c1=O	.	.	.	?	.	.
CC1(C(=O)NS(=O)(=O)c2cccc(F)c2)CCN1C(=O)CC1CCCC1 (stereo unspecified)	.	/	/	/	/	/
CN(C)c1ccc(-n2cccc2/C=C/[N+](=O)[O-])cc1	7.1µM	.	.	.	.	?
COC(=O)c1c(C(C)=O)c(C)n(C)c1C	.	.	.	.	.	.
CCN(C[C@H]1N[C@@](CC)(C(=O)OC)[C@H]2C(=O)N(Cc3ccccc3)C(=O)[C@@H]12)S(=O)(=O)c1ccc(C(C)(C)C)cc1	.	/	/	/	.	/
COc1nc(Nc2ccc(OC)c(Cl)c2)nc(OC)n1	.	.	.	.	.	8.28µM
Cc1ccc(C(=O)N2CC(C)OC(C)C2)cc1[N+](=O)[O-] (stereo unspecified)	.	.	.	?	.	.
COc1ccc(S(=O)(=O)NCc2ccccn2)c(Cl)c1Cl	.	.	.	?	.	.
COc1cccc(-c2ncc3ccccc3c2COC(=O)c2ccc(F)cc2)c1	.	/	/	?	.	?
COc1ccc(N2C(=O)CC(c3ccccc3)CC2=O)cc1	.	/	/	.	.	.
CC(C)n1cnc2c(NCc3ccccc3)cc(Cc3ccc(F)cc3)cc21	?	/	/	6.6µM	.	10µM
O=C(c1ccccc1)n1nc(-c2ccccc2)nc1NCc1ccco1	.	.	.	?	.	/
Cc1sc(NC(=O)COc2ccccc2)c(C#N)c1-c1ccccc1	.	22.9	.	?	.	.
CCOC(=O)c1c(C)[nH]c(C)c1C(=O)C(Cc1ccccc1)N(C)C (stereo unspecified)	.	.	.	.	.	/
CC(=O)n1cc([C@H]2C=C(C(=O)Nc3ccccc3)O[C@@H](OCCCCO)C2)c2ccccc21	.	.	.	?	.	9.28µM
COc1ccc(CNC(=O)Nc2ccc(C)c(C)c2)cc1	.	32.7	.	.	.	.
CC(C)(C)c1cc(NC(=O)Nc2ccc(Br)cc2Cl)no1	.	16	61	13µM	.	.
COC(=O)c1ccc(-c2nc3cc(N)ccc3o2)cc1	.	18	38	.	.	.
CC#CCc1cc2ccccc2c(=O)o1	.	5.2	.	?	.	.
O=C(C[n+]1ccccc1)N/N=C/c1ccc(F)cc1	.	.	.	?	.	?
COc1cccc(NC(=O)CN2CCCCCC2)c1	.	23	/	?	.	.
CC1=C(/C=C/C(C)=C/C=C/C(C)=C\C(=O)O)C(C)(C)CCC1	.	/	/	/	/	/
COC1CCCN(C(=O)c2ccc3oc(Cc4ccc(Cl)cc4)nc3c2)C1 (stereo unspecified)	.	.	.	?	.	.
CC(NC(=O)COC(=O)c1cccs1)c1ccccc1 (stereo unspecified)	.	12	.	.	.	.
SMILES	AMA1-RON2 inh	CHX counter	Shiga inhibitor	Pf growth 96h	SARS PLpro yeast	Pf growth 48h
O=C(C(=O)N1CCCc2ccccc21)N1CCCc2ccccc21	.	.	.	?	.	.
Oc1ccccc1/C=N/N1CCN(c2ccccn2)CC1	?	36.6	89.5	.	.	.
Cc1cc(C(=O)Nc2sc3c(c2C#N)CCC(C)C3)cs1 (stereo unspecified)	.	38	126	?	?	.
CC(C)C(=O)Nc1cccnc1	.	.	.	.	.	.
O=C1c2sc3nc4c(c(=O)n3c2C(=O)N1c1ccccc1)CCC4	.	.	47	?	.	?
Nc1ccc2oc(-c3cc(Br)ccc3Cl)nc2c1	.	.	.	/	.	.
CCCCCCn1cnc2c(oc3nc4c(cc32)CCCC4)c1=O	.	12.5	.	?	.	.
C/C(=N/NC(=O)CNC(=O)c1cccnc1)c1ccc(Cl)c(Cl)c1	.	.	.	.	.	.[0.00184 µM]
COc1cc([N+](=O)[O-])cc(/C=N/NC(=O)C(C)Nc2ccccc2C)c1O (stereo unspecified)	.	.	.	.	22.4µM	.
